Screens deposited in PubChem by several laboratories.
PDI turbidity – inhibitors of human PDI, primary screen, biochemical, turbidity, single point, plate reader; Protein disulfide-isomerase (Homo sapiens), P07237; PDI insulin aggregation turbidity, A650, 90 min; inhibition, % at 10 µM; actives 0.052% (n = 350,000);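 active = mean inhibition across replicates of 30% or more, whatever share of single replicates reach that level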
Target sequence (P07237 whole entry, looked up): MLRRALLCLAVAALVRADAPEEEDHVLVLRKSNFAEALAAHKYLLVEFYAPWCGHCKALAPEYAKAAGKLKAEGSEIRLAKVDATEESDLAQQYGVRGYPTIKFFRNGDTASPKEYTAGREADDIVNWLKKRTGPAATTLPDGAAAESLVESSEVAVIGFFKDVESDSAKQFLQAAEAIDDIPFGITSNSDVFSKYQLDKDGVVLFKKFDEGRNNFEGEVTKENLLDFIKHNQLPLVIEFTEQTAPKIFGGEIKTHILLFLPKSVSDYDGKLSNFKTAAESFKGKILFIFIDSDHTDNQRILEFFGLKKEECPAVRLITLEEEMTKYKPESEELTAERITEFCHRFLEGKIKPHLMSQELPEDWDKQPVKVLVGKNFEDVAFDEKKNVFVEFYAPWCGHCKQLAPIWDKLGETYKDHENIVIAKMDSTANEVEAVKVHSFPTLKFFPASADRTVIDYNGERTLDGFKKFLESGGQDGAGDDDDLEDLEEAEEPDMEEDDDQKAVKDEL
ERp5 inh – inhibitors of ERp5-driven insulin aggregation, primary screen, biochemical, turbidity, absorbance 650 nm, single point | Protein disulfide-isomerase A6 (Homo sapiens), Q15084 | 90 min | inhibition, % at 9.99 µM | actives 0.05% (n = 350,000) | AID 651711, 2012;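 active = mean replicate inhibition above about 25%, with every replicate also reaching it, limit read from the data, passing the limit was not always enough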
Efflux pump inh – inhibitors of Candida efflux pumps in yeast, primary screen, S. cerevisiae, Nile Red, multiplex. S. cerevisiae Candida pump triplex. inhibition, % at 10 µM. actives 0.44% (n = 330,000);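 active = plate passing quality check with inhibition over a set limit, or well fluorescence over plate mean plus 4 SD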;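 also: Nile Red retained in pooled yeast measured as flow cytometry median fluorescence; higher means more Nile Red kept so more efflux inhibition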
Rtt109 Vps75 – inhibitors of C. albicans Rtt109/Vps75 HAT, primary screen, biochemical, ThioGlo CoA-SH fluorescence, plate reader; Histone acetyltransferase RTT109 (Candida albicans (strain SC5314 / ATCC MYA-2876)), …; purified Rtt109/Vps75, 4 h; inhibition, % at 34.9 µM; actives 0.16% (n = 330,000); AID 540336, 2011;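 active = inhibition of at least 50% in every replicate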
PvdQ inh – P. aeruginosa PvdQ acylase inhibitors, primary screen, biochemical, fluorescence, plate reader and imaging, single point; PvdQ acylase [Pseudomonas aeruginosa LESB58]; purified PvdQ acylase; inhibition, % at 10 µM; actives 0.063% (n = 340,000); AID 488965, 2010; in the data active = inhibition above about 30%, passing the limit was not always enough
Cmpd fluor yeast – compound fluorescence in yeast efflux pump counter-screen | shares compounds with Efflux pump inh | S. cerevisiae AD/pABC3, flow cytometry | actives 4% (n = 1,700) | AID 588517 | fluorescence ratio to DMSO, % at 10 µM;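 active = fluorescence ratio to DMSO above its plate's cutoff, the plate mean ratio plus 5 SD, cut at about 210% in these data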;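 also: unstained yeast with no Nile Red so the signal is compound autofluorescence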
Mdr1 pump inh – inhibitors of Candida albicans Mdr1 efflux, confirmation, flow cytometry, singleplex, Cherry Pick1 set. actives 1% (n = 1,700). shares compounds with Efflux pump inh. inhibition, % at 10 µM. S. cerevisiae AD/CaMDR1, Nile Red efflux. AID 588518, 2011; in the data active = inhibition above about 26%;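 also: higher means more Nile Red retained so more efflux inhibition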
Cdr2 pump inh – inhibitors of Candida albicans Cdr2 efflux pump, confirmation, S. cerevisiae AD/CaCDR2, flow cytometry, cherry pick 1, singleplex; AID 588520, 2011; shares compounds with Efflux pump inh; actives 4% (n = 1,700); Nile Red retention; Nile Red retention ratio vs DMSO, % at 10 µM; in the data active = Nile Red retention ratio vs DMSO above about 190%;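 also: higher ratio means more blocking of Cdr2 efflux of the dye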
Cdr1 pump inh – inhibitors of Candida albicans Cdr1 efflux pump, confirmation, S. cerevisiae AD/CaCDR1, flow cytometry, cherry pick 1, singleplex; shares compounds with Efflux pump inh; Nile Red efflux; inhibition, % at 10 µM; actives 1% (n = 1,700); AID 588522, 2011;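 active = inhibition above the screen-wide mean plus twice its standard deviation, cut at about 32% in these data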
A number is an active result; – = inactive; ? = inconclusive; · = no result given. Sampled rows, rich in hits. Any-hit rate of the full collection: about 0.54%.

SMILES	PDI turbidity	ERp5 inh	Efflux pump inh	Rtt109 Vps75	PvdQ inh	Cmpd fluor yeast	Mdr1 pump inh	Cdr2 pump inh	Cdr1 pump inh
CCN1C(=O)c2cccc3c(S(=O)(=O)N(C(=O)c4cccnc4)c4ccc(OC)cc4)ccc1c23	–	·	12.7	–	–	–	–	–	–
Cc1nn(C)c(Sc2ccccc2N)c1[N+](=O)[O-]	–	–	0.9	153	–	–	–	–	–
COc1ccc2cc1Oc1ccc(cc1)CC1c3c(cc(OC)c4c3Oc3cc5c(cc3O4)CCNC5C2)CCN1C (stereo not given)	·	·	–	–	–	·	·	·	·
Cc1ccccc1S(=O)(=O)Nc1nc2ccccc2nc1N1CCc2ccccc2C1	–	·	7.5	–	–	–	–	–	–
Cc1ccc(-n2nc3c(=O)n(CC(=O)NCCc4cccs4)nc(C)c3c2C)cc1	–	·	–	–	–	–	–	–	–
COc1cccc(CN(CC(=O)NCC2CCCO2)C(=O)CCC(=O)Nc2cc(C)on2)c1 (stereo not given)	–	·	–	–	–	–	–	–	–
Cc1ccc(C)c(NC(=O)CCC(=O)N/N=C/c2cc([N+](=O)[O-])ccc2O)c1	–	–	1.4	–	–	–	–	–	–
Cc1nn(CCC(=O)NCc2ccc(OC(C)C)cc2)c(=O)c2nn(-c3ccccc3)c(C)c12	–	–	–	–	–	–	–	–	–
Cc1ccc(-c2csc(/C(C#N)=C/Nc3ccccc3SC(F)(F)F)n2)c(C)c1	–	–	0.5	–	–	–	–	–	–
O=C(C[C@@H]1C=C[C@@H](NC(=O)Nc2cc(F)ccc2F)[C@H](CO)O1)NCc1ccncn1	·	–	·	·	·	·	·	·	·
COc1ccc2c3c([nH]c2c1)[C@@H](CO)N(Cc1ccccn1)CC31CCN(C(=O)c2ccccn2)CC1	·	–	·	·	·	·	·	·	·
C=C(NC(=O)C(=C)NC(=O)c1csc(C2=NC3c4csc(n4)C4NC(=O)c5csc(n5)C(C(C)(O)C(C)O)NC(=O)C5CSC(=N5)/C(=C/C)NC(=O)C(C(C)O)NC(=O)c5csc(n5)C3(CC2)NC(=O)C(C)NC(=O)C(=C)NC(=O)C(=C)NC(=O)C(C(C)C)NC2C=Cc3c(C(C)O)cc(nc3C2O)C(=O)OC4C)n1)C(N)=O (stereo not given)	–	–	·	–	–	·	·	·	·
O=C([C@H]1[C@H](CO)[C@H]2Cn3c(ccc(-c4cccnc4)c3=O)[C@@H]1N2CCC(F)(F)F)N1CCCCC1	·	–	·	·	·	·	·	·	·
O=C(c1ccc2c(c1)OCO2)N1CC2(C1)[C@@H](c1ccccc1)[C@@H](CO)N2C(=O)C1CCCC1	·	–	·	·	·	·	·	·	·
CC(C)NC(=O)N[C@H]1C=C[C@@H](CC(=O)NCCCN(C)C)O[C@H]1CO	·	–	·	·	·	·	·	·	·
O=C(COC(=O)c1cc(Cl)cc(Cl)c1)NCCN1C(=O)CSC1=O	–	–	–	–	–	–	–	–	–
COc1ccc2cc1Oc1ccc(cc1)C[C@H]1c3c(cc(OC)c4c3Oc3c(ccc5c3[C@H](C2)N(C)CC5)O4)CCN1C	–	·	4.3	–	–	–	–	–	–
CN(C)CC#Cc1cccc(-c2nc(C(=O)N[C@@H]3CCN(Cc4ccccc4)C3)cc3c2[C@@H](CCO)N(S(=O)C(C)(C)C)C3)c1 (stereo not given in full)	·	–	·	·	·	·	·	·	·
CN(c1ccc(C(=O)Nc2ccc3c(c2)OCCO3)cc1)S(C)(=O)=O	–	–	–	–	?	·	·	·	·
CCC(=O)N1[C@H](CO)[C@@H](c2ccccc2)C12CN(C(=O)c1ccc(F)cc1)C2	·	–	·	·	·	·	·	·	·
CCc1nnc2n1N=C(c1ccc(OC)cc1)CS2	–	·	0.8	–	–	–	–	–	–
CCC(=O)Nc1ccc2c(c1)OC[C@@H](C)N(Cc1ccncc1)C[C@H](C)[C@H](OC)CN(C)C2=O	·	–	·	·	·	·	·	·	·
COc1ccc(N2C(=O)CC(N3CCN(c4ccc(C(=O)c5cccnc5)cc4)CC3)C2=O)cc1 (stereo not given)	–	·	9.8	–	–	–	–	–	–
Nn1c(C2CCCCC2)nc2ccccc2c1=O	–	–	–	–	–	·	·	·	·
COc1ccccc1/C=C/C1=NC(=C\C=C/c2ccccc2)/C(=O)O1	–	–	5.2	–	–	–	–	–	–
SMILES	PDI turbidity	ERp5 inh	Efflux pump inh	Rtt109 Vps75	PvdQ inh	Cmpd fluor yeast	Mdr1 pump inh	Cdr2 pump inh	Cdr1 pump inh
COc1cc(SC)ccc1C(=O)Nc1nccs1	–	–	1.0	–	–	–	–	–	–
CCOc1ccc(NC(=O)COc2nsnc2N2CCCCC2)cc1	–	·	–	–	–	·	·	·	·
O=C(COC(=O)c1ccc(Cl)cc1O)NCCN1C(=O)CSC1=O	–	–	–	–	–	–	–	–	–
COc1ccc([C@H]2[C@H](C(=O)C(C)(C)C)N3N=Cc4ccccc4C3[C@]23N=C(c2ccccc2)OC3=O)cc1 (stereo not given in full)	–	·	0.8	–	–	–	–	–	–
CCC(=O)N1CCC2(CC1)CN(C(=O)Cc1ccccc1)[C@@H](CO)c1c2c2ccc(OC)cc2n1C	·	–	·	·	·	·	·	·	·
COc1cc2c(cc1OC)C(=O)N1[C@H]3c4cc(C)ccc4OC[C@@H]3[C@H](c3ccccc3)[C@]1(C)C(=O)N2	–	–	–	–	–	–	–	–	–
C[C@@H]1CCCCO[C@H](CN(C)CC2CC2)[C@H](C)CN([C@@H](C)CO)C(=O)c2cc(NC(=O)Cc3ccccc3)ccc2O1	·	–	·	·	·	·	·	·	·
O=C(c1ccc(F)cc1)N1CC(=O)N2[C@H](CO)[C@H](c3ccc(C#CCC4CCCC4)cc3)[C@H]2C1	·	–	·	·	·	·	·	·	·
CCCCOC(=O)c1ccc(NC(C)=O)cc1	–	·	0.6	–	–	–	–	–	–
C[C@@H]1CN([C@H](C)CO)C(=O)c2cc(NC(=O)CCC(F)(F)F)ccc2O[C@@H](C)CCCCO[C@H]1CN(C)Cc1ccc(Cl)c(Cl)c1	·	–	·	·	·	·	·	·	·
Cc1cc(C(=O)COC(=O)c2ccc[nH]c2=O)c(C)n1-c1ccc(F)cc1	–	·	28	–	–	–	–	–	–
Cc1nc2ccc(NC(=O)CCS(=O)(=O)c3ccccc3)cc2s1	–	–	–	–	–	·	·	·	·
CC(C)[C@H](NS(=O)(=O)c1ccc2c(c1)OCCO2)C(=O)OCC(=O)Nc1cccc(Cl)c1Cl	–	·	16.4	–	–	–	–	–	–
CCN1C(=O)c2cccc3c(S(=O)(=O)N(C(=O)c4ccncc4)c4ccc(OC)cc4)ccc1c23	–	–	–	–	–	·	·	·	·
COc1ccc(-n2cc(-c3ccccc3)c3c(NN4CCOCC4)ncnc32)cc1	–	–	2.5	–	–	–	–	–	–
